In PubChem BioAssay (NCI) one finds growth data, which are given here for 13 compounds.

SMILES strings stand for the structures. The panel holds about 83,000 compounds, 20% with a hit somewhere; the sample as a whole holds those more often.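 96-well plates, one dose, 48 hours. Percent growth reported; active if below 10.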 Calls of active or inactive are those of the source.

The assay concerns HL-60(TB) leukemia. Kind of assay: NCI-60 one-dose screen, 48 h (100 = growth as untreated, 0 = no growth, -100 = all killed). As to conditions: 10 µM unless noted.
As for `CC(=O)OCC1OC(OC2=C(CC=C(Cl)Cl)C(=O)c3ccccc3C2=O)C(OC(C)=O)C(OC(C)=O)C1OC(C)=O` (stereo not drawn), the growth is 0.376% (active).
The value for `O=C(NC(=S)NNC(=S)NNc1ccccc1)c1ccccc1` was 0.166% (active).
With `COc1ccc(NC(=S)Nc2ccccn2)cc1`, the growth is 84.9% (inactive).
The value for `CC(C)Cc1nc(Nc2ccccc2)[nH]c(=O)c1C#N` was 57.7% (inactive); that for `C=C1C(=O)O[C@H]2[C@H]1CC/C(COC(=O)NCCc1c[nH]c3ccc(OC)cc13)=C\CC[C@@]1(C)O[C@@H]21` was -42.8% (active).
With `COC(=O)c1ccc(C2Nc3ccc(S(=O)(=O)Nc4ccc(C)c(C)c4)cc3C3OCCC23)cc1` (stereo not drawn) the figure was 59.3% (inactive); with `O=C(Nc1cccc(-n2cc(-c3ccncc3)c(-c3cc(O)cc(Cl)c3)n2)c1)c1ccc(N2CCOCC2)c(C(F)(F)F)c1`, -46.4% (active).
As for `COCCCN=C(N)c1ccc(NC(=O)c2ccc(C(=O)Nc3ccc(C(N)=NCCCOC)cc3)cc2)cc1`, the growth was 71.3% (inactive).
`O=c1oc2ccc(Br)cc2c(=O)n1-c1ccc(Br)cc1F`: the growth was -39.1% (active).
With `O=C(NCCN1CCOCC1)Nc1ccc(-c2cc3c(Nc4ccc(Oc5cccc(C(F)(F)F)c5)c(Cl)c4)ncnc3s2)cc1` the figure was -25.6% (active).
With `CC(CNc1nc(Nc2ccc(Cl)c(Cl)c2)nc(C(Cl)(Cl)Cl)n1)N(C)C` (stereo not drawn) the figure was -21% (active).
`Clc1cccc(Cl)c1Cn1c(-c2cncs2)nc2ccccc21`: the growth is 56.6% (inactive).
Turning to `CCCCCCCC/C=C/CCCCCCCC1=NC(C)(C)CN1C(C)C`, the growth was -65.6% (active).
